# Assay results as given in PubChem BioAssay (NCATS).
# Several values for one entry are separate records, joined by “and”; a condition that tells them apart may be missing. Equal entries are not always repeated. Results filed as inconclusive are left out. Entries that show only a call come without a potency. Activity calls are given as the source filed them. Unless noted, calls come from the whole dose curve; as a rule, active = well fitted curve in the direction sought with a large enough effect; inconclusive = small, poorly fitted or top-dose-only effect, or another doubt; inactive = no such curve, though single readings can be large; an effect the other way counts as inactive or inconclusive.
# Experiments:
# [1] = KB-8-5-11 P-gp reporter qHTS against the NCATS DSHEA and TCM libraries (AID 1919977)
# Method in brief: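 P-gp-overexpressing KB-8-5-11 cells were screened in colchicine-free medium at 500 cells/well, as a titration series. Cells were exposed for 72 h at 37C. Viability was read by CellTiter-Glo luminescence after 30 min at room temperature.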
# [2] = Cell Viability - BJ (AID 421; calls by dose curve;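 note: potency is the fitted concentration of half-maximal effect; cells exposed to compound for 40 hours at 37 °C before readout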); conditions: BJ fibroblast viability, qHTS
# Method in brief: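 Cytotoxicity in human BJ foreskin fibroblasts is scored as loss of cellular ATP after a 40-hour exposure, measured by luciferase luminescence. Controls are DMSO and 100 uM tamoxifen.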
# [3] = Cell Viability - HepG2 (AID 433; calls by dose curve;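 note: potency is the fitted concentration of half-maximal effect; potency for ATP loss meaning cytotoxicity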); conditions: qHTS
# Method in brief: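 HepG2 cells, 1500 per well, treated 40 hr at 37 °C in complete medium; viability from intracellular ATP by CellTiter-Glo luminescence. Normalized to DMSO and 100 uM tamoxifen; AC50 from Hill fit of qHTS concentration-response.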
# [4] = Cell Viability - SK-N-SH (AID 435; calls by dose curve;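 note: potency is the fitted concentration of half-maximal effect; compound exposure lasted 40 h at 37 °C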); conditions: SK-N-SH neuroblastoma cell viability qHTS
# Method in brief: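 SK-N-SH neuroblastoma cells (1500/well) treated 40 h at 37 °C in complete medium; viability read as cellular ATP by CellTiter-Glo luminescence. Normalized to DMSO and 100 uM tamoxifen; AC50 from Hill fits of qHTS concentration-response.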
# [5] = target: Mitogen-activated protein kinase 10 (Mus musculus) (UniProt Q61831); experiment: JNK3 AlphaScreen Assay (AID 530; active = well fitted curve in either direction with a large enough effect, not every such curve was filed as active;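 note: kinase came from lysate of stimulated human HepG2 cells; signal reports phosphorylation of biotinylated GST-cJun 1-79 at Ser73 with 10 µM ATP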)
# Method in brief: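 Biotinylated GST-cJun(1-79) served as substrate for JNK3 in HepG2 lysates stimulated with IL-1beta and TNF-alpha. ATP was 10 uM final, pH 7.6. Ser73 phosphorylation was quantified by AlphaScreen (680 nm excitation).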
# [6] = Cell Viability - HUV-EC-C (AID 542); note: nearly all actives have a fitted effect of over 35% in size
# Method in brief: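 Concentration-dependent ATP loss in HUV-EC-C cells is the measure. Exposure lasts 40 hr at 37 °C; luminescence follows CellTiter-Glo addition, and Hill fits give AC50.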
# [7] = Cell Viability - Renal Proximal Tubule (AID 545); conditions: renal proximal tubule cells viability; at 91.7 µM (top of the series), primary cells of rat origin unless noted; note: nearly all actives have a fitted effect of over 40% in size
# Method in brief: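 Rat renal proximal tubule primary cells, 1000/well, exposed to compounds for 40 hr at 37 °C in complete medium; cellular ATP read by CellTiter-Glo luminescence. AC50 from concentration-response fitted with standard Hill equation.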
# [8] = Cell Viability - Mesenchymal (AID 546);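 note: cells exposed to compound for 40 hours before reading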
# Method in brief: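 In this qHTS cytotoxicity format, glomerulus-derived human mesenchymal kidney cells received compound for 40 hr, then luciferase-based ATP quantitation. Concentration-response data were fitted with the Hill equation.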
# [9] = Cellular Toxicity (caspase-3) HepG2 (AID 654);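 note: cells exposed to compound for 16 hours before reading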
# Method in brief: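 Concentration-response AC50 values reflect caspase-3/7 induction in HepG2 cells after 16 hours of compound exposure, quantified by luminescence from liberated aminoluciferin and referenced to 100 uM tamoxifen as full stimulation.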
# [10] = Cellular Toxicity (caspase-3) Jurkat (AID 655); conditions: Jurkat caspase-3 activation, luminescence, DMSO = 0%, tamoxifen = 100%; at 92.2 µM (top of the series);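 note: cells exposed to compound for 16 h at 37 °C before reading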
# Method in brief: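 Jurkat cells (5000/well) in complete medium exposed 16 h at 37 C; caspase-3/7 activity read by Caspase-Glo luminescence after 20 min at room temperature. Normalized to DMSO and 100 uM tamoxifen; AC50 from Hill fits.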
# [11] = Cellular Toxicity (caspase-3) HUV-EC-C (AID 656)
# Method in brief: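 HUV-EC-C cells (1000/well) in complete medium, compound-treated 16 h at 37 °C; caspase-3/7 activity read by Caspase-Glo 3/7 luminescence. Normalized to DMSO (basal) and 100 uM tamoxifen (100%); AC50 from Hill-equation concentration-response fits.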
# [12] = Cellular Toxicity (caspase-3) SHSY5Y (AID 657)
# Method in brief: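 SH-SY5Y human neuroblastoma cells, 1500/well, exposed to compound for 16 hours at 37 °C in complete medium. Caspase-3/7 activity read by Caspase-Glo luminescence after 1 hr at room temperature, normalized to DMSO and 10 uM staurosporine; AC50 from Hill fit.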
# [13] = Cellular Toxicity (caspase-3) BJ (AID 658)
# Method in brief: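 Plated BJ cells (1000/well) rested 5 hr, received compound for 16 hr at 37 °C, then Caspase-Glo 3/7 reagent for 1 hr at room temperature before luminescence reading.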
# [14] = Cellular Toxicity (caspase-3) MRC-5 (AID 659)
# Method in brief: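 Apoptosis readout in MRC-5 cells: luciferase light generated after caspase 3/7 cleaves a peptide-aminoluciferin substrate, measured post 16 hr compound incubation at 37 °C.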
# [15] = Cellular Toxicity (caspase-3) Mesangial (AID 660);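 note: cells exposed to compound for 16 h before the caspase read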
# Method in brief: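 AC50 values come from Hill-equation fits of caspase 3/7 activation, measured as Caspase-Glo luminescence in human glomerular mesangial cells exposed to compound for 16 h at 37 °C; 100% set by 100 uM tamoxifen.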
# [16] = Cellular Toxicity (caspase-3) SK-N-SH (AID 661)
# Method in brief: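 Apoptosis readout in SK-N-SH neuroblastoma: Caspase-Glo 3/7 luminescence following 16 hr treatment in complete culture medium. Normalization used DMSO and 10 uM staurosporine controls.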
# [17] = Cellular Toxicity (caspase-3) H-4-II-E (AID 663);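 note: cells exposed to compound for 16 hr before readout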
# Method in brief: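 Caspase 3/7 activation measured in H-4-II-E cells in complete culture medium after 16 hr treatment at 37 °C, using luciferase-coupled substrate readout; AC50 values come from Hill-equation fits of normalized concentration-response data.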
# [18] = Cellular Toxicity (caspase-3) Renal Proximal Tubule (AID 667); conditions: renal proximal tubule cells; at 91.7 µM (top of the series), primary cells freshly taken from rat, solvent-only wells 0%, staurosporine 100% unless noted;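 note: cells exposed to compound for 16 hours at 37 °C before detection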
# Method in brief: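 Freshly isolated primary rat kidney proximal tubule cells, 1000/well, treated 16 hr at 37 °C, then Caspase-Glo 3/7 luminescence after 1 hr. Normalized to DMSO and 10 uM staurosporine; AC50 from Hill fit.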
# [19] = qHTS assay for small molecule antagonists of retinoid X receptor alpha signaling (AID 588546; active = well fitted inhibition curve with a large enough effect in the signal ratio, with a control signal flat, not every such curve was filed as active; the % refers to the signal ratio;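 note: cells stimulated with 9-cis-retinoic acid as agonist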); conditions: HEK293T RXRa-UAS-bla, beta-lactamase ratio, antagonist mode; measured here: W530 green channel, cytotoxicity proxy
# Method in brief: (§1)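 Beta-lactamase reporter inhibition, read as CCF4 fluorescence ratio (ex 405, em 460/530 nm) after 2 h at RT. HEK293T UAS-bla cells, 2500/well, were stimulated with 9-cis-RA at 500 or 100 nM final alongside test compound for 18 h at 37 C.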
# [20] = target: Retinoic acid receptor RXR-alpha (Homo sapiens) (UniProt P19793); experiment: as above; conditions: HEK293T RXRa-UAS-bla, beta-lactamase ratio, antagonist mode
# Retinoic acid receptor RXR-alpha (Homo sapiens), sequence (P19793 whole entry, looked up): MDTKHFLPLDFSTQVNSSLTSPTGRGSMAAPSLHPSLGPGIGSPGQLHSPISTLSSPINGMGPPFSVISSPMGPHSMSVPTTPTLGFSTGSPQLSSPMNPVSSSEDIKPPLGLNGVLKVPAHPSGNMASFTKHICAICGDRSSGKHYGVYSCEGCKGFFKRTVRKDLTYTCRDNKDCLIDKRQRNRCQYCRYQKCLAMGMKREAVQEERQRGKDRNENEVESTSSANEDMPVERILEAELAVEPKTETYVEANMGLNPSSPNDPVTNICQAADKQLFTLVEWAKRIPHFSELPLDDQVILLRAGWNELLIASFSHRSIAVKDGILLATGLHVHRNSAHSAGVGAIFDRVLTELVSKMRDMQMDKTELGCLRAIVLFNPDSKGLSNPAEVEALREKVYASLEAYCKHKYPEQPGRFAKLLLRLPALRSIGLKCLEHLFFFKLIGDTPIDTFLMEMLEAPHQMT
# Method in brief: as §1
smiles,measurement,setting,value
COc1ccc(/C=C/c2cc(OC)cc(=O)o2)cc1,Potency,[1],inactive
OCC1=C[C@@H](O)[C@@H]2C=CO[C@@H](OC3O[C@H](CO)[C@@H](O)[C@H](O)[C@H]3O)[C@H]12 (some centres not stated),Potency,[1],inactive
CC1=CCC2CC1C2(C)C (configuration not stated),Potency,[1],inactive
CC1(C)CC[C@]2(C(=O)O)CC[C@]3(C)C(=CCC4[C@@]5(C)CC[C@@H](O)C(C)(C)C5CC[C@]43C)C2C1 (some centres not stated),Potency,[1],inactive
CC(C)=CCCC(C)(OC1OC(COC2OC(CO)C(O)C2O)C(O)C(O)C1O)C1CCC2(C)C1C(O)CC1C3(C)CCC(OC4OC(CO)C(O)C(O)C4OC4OC(CO)C(O)C(O)C4O)C(C)(C)C3CCC12C (configuration not stated),Potency,[1],inactive
CC1=CC[C@H](C(C)C)C=C1,Potency,[1],inactive
C=CC(C)=O,Potency,[2],> 92 µM (inactive)
same,Potency,[3],> 92 µM (inactive)
same,Potency,[4],> 92 µM (inactive)
same,outcome,[5],inactive
same,Potency,[6],inactive
same,"activity change, negative = cytotoxicity",[7],14% (inactive)
same,outcome,[8],inactive
same,outcome,[9],inactive
same,caspase-3 activation,[10],-0.622% (inactive)
same,outcome,[11],inactive
same,outcome,[12],inactive
same,outcome,[13],inactive
same,outcome,[14],inactive
same,outcome,[15],inactive
same,outcome,[16],inactive
same,outcome,[17],inactive
same,caspase-3 activation,[18],-2.96% (inactive)
same,max response,[19],-5.91%
same,max response,[20],8.07% (inactive)
COc1ccc2ccc(=O)oc2c1,Potency,[1],inactive
CC/C=C\C/C=C\C/C=C\C/C=C\C/C=C\CCCCCC(=O)O,"activity change, negative = inhibition",[1],8.8% [at 3.26 µM] (inactive)
CC12CC3(O)OC(O1)C1(COC(=O)c4ccc(O)cc4)C3CC21OC1OC(CO)C(O)C(O)C1O (configuration not stated),Potency,[1],inactive
N#CCCCl,Potency,[2],> 92 µM (inactive)
same,Potency,[3],> 92 µM (inactive)
same,Potency,[4],> 92 µM (inactive)
same,outcome,[5],inactive
same,Potency,[6],inactive
same,"activity change, negative = cytotoxicity",[7],1.51% (inactive) and -5.91% (inactive)
same,outcome,[8],inactive
same,outcome,[9],inactive
same,caspase-3 activation,[10],-0.233% (inactive) and -1.87% (inactive)
same,outcome,[11],inactive
same,outcome,[12],inactive
same,outcome,[13],inactive
same,outcome,[14],inactive
same,outcome,[15],inactive
same,outcome,[16],inactive
same,outcome,[17],inactive
same,caspase-3 activation,[18],-13% (inactive) and 8.86% (inactive)
same,max response,[19],2.8% and 0.773%
same,max response,[20],15.2% (inactive) and 9.43% (inactive)
Oc1cc(O)c2c(c1)OC(c1ccc(O)c(O)c1)C(O)C2 (configuration not stated),Potency,[1],inactive
O=C(OC[C@H]1O[C@@H](OC(=O)c2cc(O)c(O)c(O)c2)[C@H](OC(=O)c2cc(O)c(O)c(O)c2)[C@@H](OC(=O)c2cc(O)c(O)c(O)c2)[C@@H]1O)c1cc(O)c(O)c(O)c1,Potency,[1],inactive
CC1(C)CC[C@]2(C(=O)O)CC[C@]3(C)C(=CCC4[C@@]5(C)CC[C@H](O)[C@@](C)(CO)C5CC[C@]43C)[C@H]2C1 (some centres not stated),Potency,[1],inactive
ClCBr,Potency,[2],> 92 µM (inactive)
same,Potency,[3],> 92 µM (inactive)
same,Potency,[4],> 92 µM (inactive)
same,outcome,[5],inactive
same,Potency,[6],inactive
same,"activity change, negative = cytotoxicity",[7],-6.27% (inactive)
same,outcome,[8],inactive
same,outcome,[9],inactive
same,caspase-3 activation,[10],-0.634% (inactive)
same,outcome,[11],inactive
same,outcome,[12],inactive
same,outcome,[13],inactive
same,outcome,[14],inactive
same,outcome,[15],inactive
same,outcome,[16],inactive
same,outcome,[17],inactive
same,caspase-3 activation,[18],-5.04% (inactive)
same,max response,[19],-9.96%
same,max response,[20],-1.21% (inactive)
CC1CC[C@]2(C(=O)O)CC[C@]3(C(=O)O)C(=CCC4[C@@]5(C)CC[C@H](OC6OC(C)C(O)C(OC7OC(CO)C(O)C(O)C7O)C6O)C(C)(C)C5CC[C@]43C)C2C1C (some centres not stated),Potency,[1],inactive
C=C(C)C(=O)OCC1CO1 (configuration not stated),Potency,[2],> 92 µM (inactive)
same,Potency,[3],> 92 µM (inactive)
same,Potency,[4],> 92 µM (inactive)
same,outcome,[5],inactive
same,Potency,[6],inactive
same,"activity change, negative = cytotoxicity",[7],-4.58% (inactive)
same,outcome,[8],inactive
same,outcome,[9],inactive
same,caspase-3 activation,[10],1.42% (inactive)
same,outcome,[11],inactive
same,outcome,[12],inactive
same,outcome,[13],inactive
same,outcome,[14],inactive
same,outcome,[15],inactive
same,outcome,[16],inactive
same,outcome,[17],inactive
same,caspase-3 activation,[18],-4.2% (inactive)
same,max response,[19],-2.75%
same,max response,[20],4.24% (inactive)
Clc1nc(Cl)nc(Cl)n1,Potency,[2],> 92 µM (inactive)
same,Potency,[3],> 92 µM (inactive)
same,Potency,[4],> 92 µM (inactive)
same,outcome,[5],inactive
same,Potency,[6],inactive
same,"activity change, negative = cytotoxicity",[7],-4.88% (inactive)
same,outcome,[8],inactive
same,outcome,[9],inactive
same,caspase-3 activation,[10],0.301% (inactive)
same,outcome,[11],inactive
same,outcome,[12],inactive
same,outcome,[13],inactive
same,outcome,[14],inactive
same,outcome,[15],inactive
same,outcome,[16],inactive
same,outcome,[17],inactive
same,caspase-3 activation,[18],1.34% (inactive)
same,max response,[19],-2.29% and -4.83%
same,max response,[20],12.3% (inactive) and -0.616% (inactive)
CC(C)(C)OOC(C)(C)C,Potency,[2],> 92 µM (inactive)
same,Potency,[3],> 92 µM (inactive)
same,Potency,[4],> 92 µM (inactive)
same,outcome,[5],inactive
same,Potency,[6],inactive
same,"activity change, negative = cytotoxicity",[7],-8.32% (inactive)
same,outcome,[8],inactive
same,outcome,[9],inactive
same,caspase-3 activation,[10],0.243% (inactive)
same,outcome,[11],inactive
same,outcome,[12],inactive
same,outcome,[13],inactive
same,outcome,[14],inactive
same,outcome,[15],inactive
same,outcome,[16],inactive
same,outcome,[17],inactive
same,caspase-3 activation,[18],11.1% (inactive)
same,max response,[19],-12.4%
same,max response,[20],11.6% (inactive)
